Targets with a hit are over-represented here; the source holds about 7,900 in all. About 0.6% of all pairs of compound and target were hits.
Key:
Assay in all cases: log2 fold change, soluble protein after heating vs DMSO (PISA); higher = thermal stabilisation; K562 cells, 10 uM, 30 min; active = over 0.2 and 3.5 SD of the protein, either way, in both replicates (recomputed)
[1] = compound: C1COCCN1CCN2C3=CC=CC=C3N=C2NC(=O)C4=CC(=CC=C4)[N+](=O)[O-] [IRAK-1-4 Inhibitor I]
Method in brief: (§1)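 For each measurement, 10 μM compound was applied for 30 min to K562 cells at 2×10^6 cells/mL. Aliquots were heated for 3 min across 48°C-58°C, pooled, and extracted in PBS with 0.5% NP-40 at 4°C; the supernatant after 21,000xg for 90 min was soluble protein. This was quantified by TMTpro 16plex LC-MS/MS with channel sums equalised, and thermal stability was reported relative to control samples from duplicates, on a log2 fold-change scale.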

[2] = compound: C=CC(=O)N1CCC[C@@H](n2nc(-c3ccc(Oc4ccccc4)cc3)c3c(N)ncnc32)C1 [ibrutinib]
Method in brief: as §1

[3] = compound: CC(=O)c1cnc2ccc(-c3cc(Cl)c(O)c(Cl)c3)nc2c1N[C@H]1CC[C@H](CN(C)C)CC1
Method in brief: as §1

[4] = compound: CC(C)(C)Cn1c(N)nc2ccc(-c3[nH]c(C(C)(C)C)nc3-c3ccc(F)cc3)nc21 [ralimetinib]
Method in brief: as §1

[5] = compound: CC(C)(O)CC(=O)NCCn1ccc2ncnc(Nc3ccc(Oc4cccc(C(F)(F)F)c4)c(Cl)c3)c21
Method in brief: as §1

[6] = compound: CC(C)C1=C2N=C(C=C(N2N=C1)NCC3=CC=CC=C3)NCCCCCCN
Method in brief: as §1

[7] = compound: CC(C)C[C@@H](C=O)NC(=O)[C@H](CC(C)C)NC(=O)[C@H](CC(C)C)NC(=O)OCc1ccccc1
Method in brief: as §1

[8] = compound: CC(C)N(C[C@H]1O[C@@H](n2cnc3c(N)ncnc32)[C@H](O)[C@@H]1O)[C@H]1C[C@@H](CCc2nc3cc(C(C)(C)C)ccc3[nH]2)C1 [pinometostat]
Method in brief: as §1

[9] = compound: CC1=C(C(CC(=O)N1)C2=CC=C(C=C2)C(F)(F)F)C(=O)NC3=C(C=C4C(=C3)C=NN4)F
Method in brief: as §1

[10] = compound: CC1=C(C2=C(C=C1)C(=O)C3=CC=CC=C3N2CCCN)C
Method in brief: as §1

[11] = compound: CC1=C(C=C(C=C1)NC(=O)C2=CC(=CC=C2)C(C)(C)C#N)NC3=CC4=C(C=C3)N=CN(C4=O)C
Method in brief: as §1

[12] = compound: CC1=C(C=C(C=C1)NC(=O)C2=CC(=CC=C2)N(C)C)NC(=O)C3=CC=C(C=C3)O
Method in brief: as §1

[13] = compound: CC1=CC=C(C=C1)SC2=C3C=C(SC3=CN=C2)C(=O)N
Method in brief: as §1

[14] = compound: CC1=NC(=CC=C1)C2=C(N=C(N2)C(C)(C)C)C3=CC4=NC=CN=C4C=C3
Method in brief: as §1

[15] = compound: CCCCN(Cc1ccc(C(=O)NO)cc1)C(=O)Nc1ccccc1 [Nexturastat A]
Method in brief: as §1

[16] = compound: CCCS(=O)(=O)Nc1ccc(F)c(C(=O)c2c[nH]c3ncc(-c4ccc(Cl)cc4)cc23)c1F [vemurafenib]
Method in brief: as §1

[17] = compound: CCCS(=O)(=O)Nc1ccc(F)c(C(=O)c2c[nH]c3ncc(Cl)cc23)c1F
Method in brief: as §1

[18] = compound: CCCc1cc(C)[nH]c(=O)c1CNC(=O)c1cc(-c2ccnc(N3CCN(C)CC3)c2)cc2c1cnn2C(C)C
Method in brief: as §1

[19] = compound: CCN(CC)Cc1ccc2cc(COC(=O)Nc3ccc(C(=O)NO)cc3)ccc2c1 [givinostat]
Method in brief: as §1

[20] = compound: CCN(CCCOc1ccc2c(Nc3cc(CC(=O)Nc4cccc(F)c4)[nH]n3)ncnc2c1)CCOP(=O)(O)O [barasertib]
Method in brief: as §1

Measured: log2 fold change

MOV10 (UniProt Q9HCE1)
UniProt Q9HCE1, sequence (Q9HCE1 whole entry, looked up): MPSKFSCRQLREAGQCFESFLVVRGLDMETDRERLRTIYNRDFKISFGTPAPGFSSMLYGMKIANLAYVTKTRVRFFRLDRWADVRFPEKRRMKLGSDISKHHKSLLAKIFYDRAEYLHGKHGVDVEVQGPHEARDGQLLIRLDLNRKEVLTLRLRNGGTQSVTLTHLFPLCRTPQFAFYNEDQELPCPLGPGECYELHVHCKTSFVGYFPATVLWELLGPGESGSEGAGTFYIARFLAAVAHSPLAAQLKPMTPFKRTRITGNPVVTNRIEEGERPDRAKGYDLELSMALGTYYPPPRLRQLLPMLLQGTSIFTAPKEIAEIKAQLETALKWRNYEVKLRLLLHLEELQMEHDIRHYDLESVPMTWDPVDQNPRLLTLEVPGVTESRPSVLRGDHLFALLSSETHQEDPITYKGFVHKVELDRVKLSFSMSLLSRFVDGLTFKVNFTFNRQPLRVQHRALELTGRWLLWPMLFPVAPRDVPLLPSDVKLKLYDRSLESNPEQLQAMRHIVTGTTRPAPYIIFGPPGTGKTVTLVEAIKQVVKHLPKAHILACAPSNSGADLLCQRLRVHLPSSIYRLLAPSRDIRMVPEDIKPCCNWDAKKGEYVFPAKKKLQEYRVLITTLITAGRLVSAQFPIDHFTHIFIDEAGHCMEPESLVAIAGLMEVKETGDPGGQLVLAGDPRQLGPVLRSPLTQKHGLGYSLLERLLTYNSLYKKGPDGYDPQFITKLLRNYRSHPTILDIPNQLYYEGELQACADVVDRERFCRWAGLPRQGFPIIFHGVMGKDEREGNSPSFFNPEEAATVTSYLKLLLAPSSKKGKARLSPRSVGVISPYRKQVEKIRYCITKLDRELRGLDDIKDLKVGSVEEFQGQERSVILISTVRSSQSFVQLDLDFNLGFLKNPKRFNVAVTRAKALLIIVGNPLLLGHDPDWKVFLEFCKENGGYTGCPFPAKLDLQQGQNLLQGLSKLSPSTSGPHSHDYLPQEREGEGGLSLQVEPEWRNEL
inactive: [1] -0.135 | [2] 0.002 | [3] 0.069 | [4] 0.12 | [5] 0.082 | [6] 0.02 | [7] 0.033 | [8] 0.163 | [9] -0.052 | [10] -0.305 | [11] 0.044 | [12] 0.017 | [13] -0.055 | [14] -0.067 | [15] 0.221 | [16] -0.027 | [17] -0.048 | [18] 0.054 | [19] -0.006 | [20] -0.05

MON2 isoform 5 (UniProt Q7Z3U7)
inactive: [1] 0.013 | [2] -0.036 | [3] -0.005 | [4] 0.097 | [5] -0.076 | [6] -0.088 | [7] 0.004 | [8] 0.048 | [9] -0.022 | [10] 0.055 | [11] -0.002 | [12] -0.009 | [13] -0.036 | [14] 0.018 | [15] 0 | [16] 0.017 | [17] 0.085 | [18] 0.046 | [19] 0.029 | [20] 0.039

MRPS17 (UniProt Q9Y2R5)
inactive: [1] -0.192 | [2] 0.06 | [3] -0.029 | [4] 0.032 | [5] -0.054 | [6] 0.014 | [7] 0.025 | [8] -0.027 | [9] -0.049 | [10] -0.2 | [11] 0.055 | [12] -0.095 | [13] -0.014 | [14] 0.008 | [15] 0.085 | [16] 0.084 | [17] 0.031 | [18] 0.095 | [19] -0.103 | [20] 0.01

OAT (UniProt P04181)
UniProt P04181, sequence (P04181 whole entry, looked up): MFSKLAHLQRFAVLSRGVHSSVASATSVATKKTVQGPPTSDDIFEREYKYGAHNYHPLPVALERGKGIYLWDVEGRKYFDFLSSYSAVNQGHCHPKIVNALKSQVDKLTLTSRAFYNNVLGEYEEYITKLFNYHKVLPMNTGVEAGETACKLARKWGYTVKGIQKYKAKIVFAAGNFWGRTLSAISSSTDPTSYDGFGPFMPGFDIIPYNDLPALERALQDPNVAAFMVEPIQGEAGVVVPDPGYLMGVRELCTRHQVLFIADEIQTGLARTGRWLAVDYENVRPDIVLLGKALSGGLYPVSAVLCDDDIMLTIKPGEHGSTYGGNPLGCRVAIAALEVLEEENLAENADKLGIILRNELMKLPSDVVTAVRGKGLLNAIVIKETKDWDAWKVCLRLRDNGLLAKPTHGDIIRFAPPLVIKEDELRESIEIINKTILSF
active: [6] -0.245
inactive: [1] 0.044 | [2] -0.006 | [3] -0.044 | [4] -0.053 | [5] -0.113 | [7] 0.007 | [8] -0.027 | [9] -0.006 | [10] -0.007 | [11] 0.087 | [12] 0.014 | [13] 0.02 | [14] 0.042 | [15] -0.01 | [16] 0.011 | [17] -0.023 | [18] -0.011 | [19] 0.045 | [20] 0.061

NPC1 (UniProt O15118)
UniProt O15118, sequence (O15118 whole entry, looked up): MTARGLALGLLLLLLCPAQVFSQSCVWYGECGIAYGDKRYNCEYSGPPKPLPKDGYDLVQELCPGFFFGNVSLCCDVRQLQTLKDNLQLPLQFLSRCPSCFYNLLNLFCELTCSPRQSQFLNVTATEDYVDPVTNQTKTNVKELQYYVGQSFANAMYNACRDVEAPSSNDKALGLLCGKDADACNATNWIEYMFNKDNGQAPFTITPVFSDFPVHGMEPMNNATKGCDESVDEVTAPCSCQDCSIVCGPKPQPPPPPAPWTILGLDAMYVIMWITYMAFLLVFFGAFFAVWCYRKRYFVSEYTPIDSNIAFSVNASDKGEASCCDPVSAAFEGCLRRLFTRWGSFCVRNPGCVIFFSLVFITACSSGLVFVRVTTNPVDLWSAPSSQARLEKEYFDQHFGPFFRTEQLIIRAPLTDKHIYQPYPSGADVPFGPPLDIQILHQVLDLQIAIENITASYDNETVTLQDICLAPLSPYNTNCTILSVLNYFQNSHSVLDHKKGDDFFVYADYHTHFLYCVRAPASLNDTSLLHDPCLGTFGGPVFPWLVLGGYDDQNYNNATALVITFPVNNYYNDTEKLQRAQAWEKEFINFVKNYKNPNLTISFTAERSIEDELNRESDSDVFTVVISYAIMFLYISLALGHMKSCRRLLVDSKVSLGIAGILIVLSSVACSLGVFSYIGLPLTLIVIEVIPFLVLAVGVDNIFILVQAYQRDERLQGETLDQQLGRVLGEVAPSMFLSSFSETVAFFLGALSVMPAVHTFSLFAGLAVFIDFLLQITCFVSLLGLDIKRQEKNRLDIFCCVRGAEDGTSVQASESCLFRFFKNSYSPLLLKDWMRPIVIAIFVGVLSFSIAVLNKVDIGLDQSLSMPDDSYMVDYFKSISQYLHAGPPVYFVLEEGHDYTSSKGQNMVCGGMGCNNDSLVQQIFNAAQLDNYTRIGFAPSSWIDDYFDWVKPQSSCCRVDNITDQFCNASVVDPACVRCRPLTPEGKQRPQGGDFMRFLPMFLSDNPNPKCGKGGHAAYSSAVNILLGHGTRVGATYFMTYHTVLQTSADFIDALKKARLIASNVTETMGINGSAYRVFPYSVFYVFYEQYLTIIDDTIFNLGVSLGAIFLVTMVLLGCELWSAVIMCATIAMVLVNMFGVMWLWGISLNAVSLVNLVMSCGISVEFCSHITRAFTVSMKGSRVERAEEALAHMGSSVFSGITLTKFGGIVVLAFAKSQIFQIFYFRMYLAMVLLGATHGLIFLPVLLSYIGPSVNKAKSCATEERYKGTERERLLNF
inactive: [1] 0.014 | [2] 0.03 | [3] 0.031 | [4] -0.041 | [5] 0.028 | [6] -0.184 | [7] 0.006 | [8] -0.055 | [9] 0.078 | [10] -0.147 | [11] -0.018 | [12] 0.01 | [13] 0.006 | [14] 0.066 | [15] -0.041 | [16] 0.007 | [17] -0.019 | [18] -0.028 | [19] -0.051 | [20] 0.02

MRPS10 (UniProt P82664)
inactive: [1] -0.024 | [2] 0.02 | [3] -0.065 | [4] -0.031 | [5] 0.01 | [6] -0.027 | [7] 0.066 | [8] 0.045 | [9] 0.041 | [10] -0.28 | [11] 0.018 | [12] 0 | [13] 0 | [14] -0.03 | [15] 0.097 | [16] -0.002 | [17] 0.006 | [18] -0.046 | [19] 0.063 | [20] -0.051

MRPS35 (UniProt P82673)
inactive: [1] -0.035 | [2] 0.004 | [3] -0.082 | [4] -0.035 | [5] -0.047 | [6] -0.024 | [7] 0.083 | [8] 0.078 | [9] 0.006 | [10] -0.186 | [11] -0.016 | [12] -0.013 | [13] -0.04 | [14] -0.007 | [15] 0.167 | [16] -0.063 | [17] -0.022 | [18] 0.149 | [19] 0.017 | [20] -0.034

NMNAT1 (UniProt Q9HAN9)
inactive: [1] -0.007 | [2] 0.073 | [3] 0.05 | [4] 0.18 | [5] 0.13 | [6] 0.093 | [7] 0.168 | [8] 0.429 | [9] 0.051 | [11] -0.079 | [12] 0.006 | [13] -0.09 | [14] -0.196 | [15] 0.132 | [16] -0.162 | [17] -0.139 | [18] 0.178 | [19] 0.042 | [20] -0.064
active: [10] -0.674

NUDCD2 (UniProt Q8WVJ2)
UniProt Q8WVJ2, sequence (Q8WVJ2 whole entry, looked up): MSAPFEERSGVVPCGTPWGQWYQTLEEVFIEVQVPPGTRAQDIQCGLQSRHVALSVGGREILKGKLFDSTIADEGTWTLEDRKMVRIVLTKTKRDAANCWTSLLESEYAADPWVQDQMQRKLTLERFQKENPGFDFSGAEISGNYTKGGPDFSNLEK
inactive: [1] -0.032 | [2] -0.035 | [3] -0.027 | [4] 0.033 | [5] -0.045 | [6] -0.248 | [7] -0.012 | [8] 0.066 | [9] -0.023 | [10] -0.064 | [11] -0.018 | [12] -0.109 | [13] 0.117 | [14] 0.019 | [15] 0.082 | [16] -0.014 | [17] 0.008 | [18] -0.039 | [19] 0.047 | [20] 0.104

NSUN2 (UniProt Q08J23)
UniProt Q08J23, sequence (Q08J23 whole entry, looked up): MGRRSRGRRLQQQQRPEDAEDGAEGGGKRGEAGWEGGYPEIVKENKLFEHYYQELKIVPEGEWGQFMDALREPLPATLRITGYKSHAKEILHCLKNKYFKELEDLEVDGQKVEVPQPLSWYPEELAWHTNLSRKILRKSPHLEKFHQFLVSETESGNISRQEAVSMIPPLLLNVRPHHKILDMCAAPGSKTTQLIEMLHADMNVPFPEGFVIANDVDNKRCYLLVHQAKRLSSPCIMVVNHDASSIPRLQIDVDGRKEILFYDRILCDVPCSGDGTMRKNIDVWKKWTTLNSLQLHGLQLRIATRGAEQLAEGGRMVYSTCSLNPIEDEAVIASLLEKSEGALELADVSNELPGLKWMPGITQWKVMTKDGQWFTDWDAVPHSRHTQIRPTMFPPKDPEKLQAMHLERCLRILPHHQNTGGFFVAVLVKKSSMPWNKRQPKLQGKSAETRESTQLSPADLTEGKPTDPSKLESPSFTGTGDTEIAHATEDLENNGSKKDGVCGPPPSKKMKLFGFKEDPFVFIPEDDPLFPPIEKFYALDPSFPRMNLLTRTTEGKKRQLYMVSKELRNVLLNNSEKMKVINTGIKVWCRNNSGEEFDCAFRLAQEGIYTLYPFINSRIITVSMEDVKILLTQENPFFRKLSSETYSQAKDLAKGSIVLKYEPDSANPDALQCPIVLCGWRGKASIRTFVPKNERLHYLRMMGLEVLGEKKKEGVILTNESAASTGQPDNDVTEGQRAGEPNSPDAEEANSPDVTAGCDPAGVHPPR
inactive: [1] -0.02 | [2] -0.029 | [3] -0.165 | [4] 0.062 | [5] -0.008 | [7] 0.026 | [8] 0.058 | [9] 0.008 | [10] -0.075 | [11] -0.042 | [12] 0.013 | [13] -0.021 | [14] -0.009 | [15] 0.037 | [16] 0.016 | [17] 0.061 | [18] 0.019 | [19] -0.204 | [20] 0.037
active: [6] -0.314

MRPS9 (UniProt P82933)
inactive: [1] -0.061 | [2] 0.024 | [3] -0.022 | [4] -0.023 | [5] 0.001 | [6] -0.059 | [7] 0.07 | [8] 0.018 | [9] -0.048 | [11] 0.053 | [12] -0.025 | [13] -0.029 | [14] 0.02 | [15] 0.057 | [16] -0.043 | [17] 0.053 | [18] -0.019 | [19] 0.026 | [20] -0.043
active: [10] -0.243

NASP (UniProt P49321)
inactive: [1] 0.01 | [2] -0.044 | [3] 0.033 | [4] 0.019 | [5] -0.004 | [6] -0.05 | [7] -0.009 | [8] -0.048 | [9] -0.021 | [10] -0.09 | [11] 0.012 | [12] -0.033 | [13] 0 | [14] 0.009 | [15] -0.058 | [16] 0.037 | [17] 0.038 | [18] -0.006 | [19] 0.001 | [20] 0.027

MYH10 isoform 3 (UniProt P35580)
inactive: [1] 0.024 | [2] -0.022 | [3] -0.011 | [4] -0.04 | [5] -0.069 | [6] -0.05 | [7] -0.001 | [8] -0.015 | [9] -0.019 | [10] -0.024 | [11] 0.009 | [12] -0.033 | [13] 0.019 | [14] 0.07 | [15] -0.05 | [16] 0.028 | [17] 0.05 | [18] 0 | [19] -0.003 | [20] 0.038

NAT14 (UniProt Q8WUY8)
UniProt Q8WUY8, sequence (Q8WUY8 whole entry, looked up): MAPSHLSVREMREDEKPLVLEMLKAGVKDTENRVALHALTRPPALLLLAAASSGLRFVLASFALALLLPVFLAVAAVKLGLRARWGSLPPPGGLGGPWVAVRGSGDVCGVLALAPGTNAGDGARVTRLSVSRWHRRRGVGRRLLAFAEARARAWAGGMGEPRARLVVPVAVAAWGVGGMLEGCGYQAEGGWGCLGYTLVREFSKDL
inactive: [1] -0.061 | [2] 0.019 | [3] -0.033 | [4] -0.028 | [5] -0.257 | [6] -0.185 | [7] 0.027 | [8] -0.074 | [9] 0.022 | [10] -0.187 | [11] 0.012 | [12] -0.054 | [13] 0.011 | [14] 0.031 | [15] 0.227 | [16] 0.054 | [17] -0.051 | [18] -0.103 | [19] -0.043 | [20] 0.027

MTHFS (UniProt P49914)
UniProt P49914, sequence (P49914 whole entry, looked up): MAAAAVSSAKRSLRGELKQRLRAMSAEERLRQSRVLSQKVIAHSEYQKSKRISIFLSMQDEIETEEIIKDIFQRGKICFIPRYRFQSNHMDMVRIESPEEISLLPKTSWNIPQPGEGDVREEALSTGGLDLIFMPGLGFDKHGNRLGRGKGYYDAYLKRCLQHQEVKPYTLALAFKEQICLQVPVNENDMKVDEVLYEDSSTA
inactive: [1] -0.003 | [2] -0.01 | [3] -0.009 | [4] -0.09 | [5] -0.095 | [6] -0.009 | [7] 0.007 | [8] -0.03 | [9] -0.044 | [10] 0.031 | [11] 0.047 | [12] -0.054 | [13] -0.01 | [14] 0.047 | [15] -0.005 | [16] -0.017 | [17] 0.01 | [18] -0.041 | [19] -0.063 | [20] 0.009

OPA1 isoform 2 (UniProt O60313)
UniProt O60313, sequence (O60313 whole entry, looked up): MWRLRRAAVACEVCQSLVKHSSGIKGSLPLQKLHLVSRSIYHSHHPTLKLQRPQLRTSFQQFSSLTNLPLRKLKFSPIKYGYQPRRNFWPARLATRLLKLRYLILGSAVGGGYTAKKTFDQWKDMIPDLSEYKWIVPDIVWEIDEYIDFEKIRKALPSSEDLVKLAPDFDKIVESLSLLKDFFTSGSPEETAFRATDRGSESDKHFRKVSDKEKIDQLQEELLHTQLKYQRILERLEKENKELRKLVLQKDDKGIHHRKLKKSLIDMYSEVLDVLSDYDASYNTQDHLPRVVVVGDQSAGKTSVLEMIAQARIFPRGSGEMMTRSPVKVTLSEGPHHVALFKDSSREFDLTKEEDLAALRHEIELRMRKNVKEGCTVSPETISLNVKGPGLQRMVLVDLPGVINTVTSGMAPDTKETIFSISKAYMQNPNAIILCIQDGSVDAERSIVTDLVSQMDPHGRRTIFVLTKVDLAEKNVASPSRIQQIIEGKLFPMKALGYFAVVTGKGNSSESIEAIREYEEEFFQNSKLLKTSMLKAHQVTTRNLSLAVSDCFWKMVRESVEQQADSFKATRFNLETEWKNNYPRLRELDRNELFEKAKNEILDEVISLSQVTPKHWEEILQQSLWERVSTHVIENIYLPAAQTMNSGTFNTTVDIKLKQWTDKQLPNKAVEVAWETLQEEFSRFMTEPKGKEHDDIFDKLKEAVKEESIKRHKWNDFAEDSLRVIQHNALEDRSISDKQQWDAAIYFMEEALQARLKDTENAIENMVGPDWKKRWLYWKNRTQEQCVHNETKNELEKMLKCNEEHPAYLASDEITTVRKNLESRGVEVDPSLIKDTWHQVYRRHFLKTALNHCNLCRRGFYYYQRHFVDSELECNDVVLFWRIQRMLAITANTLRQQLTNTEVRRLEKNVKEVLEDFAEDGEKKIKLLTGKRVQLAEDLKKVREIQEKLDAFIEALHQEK
active: [6] -0.375
inactive: [1] -0.008 | [2] -0.009 | [3] -0.05 | [4] 0.043 | [5] -0.201 | [7] 0.004 | [8] 0.03 | [9] -0.006 | [10] 0.1 | [11] 0.01 | [12] -0.064 | [13] 0.027 | [14] -0.003 | [15] -0.018 | [16] -0.001 | [17] 0.095 | [18] -0.002 | [19] 0.052 | [20] 0.045

— the supplement of paper PMC10849652
